In the library only some 7.6% were active in any assay of this set; here they are far more common.
SW480 rerep: A quantitative high throughput screen for small molecules that induce DNA re-replication in SW480 colon adenocarcinoma cells | Potency, µM (titrated, usually from 46.1 µM), inactives show at the highest dose re-replication activation, usual class: activators | 340,000 compounds, 1.8% hits | SW480 DNA re-replication, Hoechst DNA content imaging, 48 h; note: potency is the fitted concentration of half-maximal effect; % of control where 0% means no effect; nearly all actives have a fitted effect of over 55% in size
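Cells (250 per well) received 23 nL compound or DMSO by pin tool and were kept 48 hr at 37 C, 5% CO2. Nuclei were then stained with Hoechst for 40 min and scanned for DNA content.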
KCNH2 WT inh: qHTS for Inhibitors of KCHN2 3.1: Wildtype qHTS | U2OS, BacMam KCNH2, thallium flux FluxOr; active compounds read low | activity change, % at 1.84 µM | 340,000 compounds, 0.37% hits | AID 720551, 2013;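 active = maximum activity change below -70%; inconclusive = maximum activity change between -70% and -50%; inactive = maximum activity change above -50%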; note: % is set by controls: 0 for no effect and ±100 for the full control effect
Target sequence (Q12809 whole entry, looked up): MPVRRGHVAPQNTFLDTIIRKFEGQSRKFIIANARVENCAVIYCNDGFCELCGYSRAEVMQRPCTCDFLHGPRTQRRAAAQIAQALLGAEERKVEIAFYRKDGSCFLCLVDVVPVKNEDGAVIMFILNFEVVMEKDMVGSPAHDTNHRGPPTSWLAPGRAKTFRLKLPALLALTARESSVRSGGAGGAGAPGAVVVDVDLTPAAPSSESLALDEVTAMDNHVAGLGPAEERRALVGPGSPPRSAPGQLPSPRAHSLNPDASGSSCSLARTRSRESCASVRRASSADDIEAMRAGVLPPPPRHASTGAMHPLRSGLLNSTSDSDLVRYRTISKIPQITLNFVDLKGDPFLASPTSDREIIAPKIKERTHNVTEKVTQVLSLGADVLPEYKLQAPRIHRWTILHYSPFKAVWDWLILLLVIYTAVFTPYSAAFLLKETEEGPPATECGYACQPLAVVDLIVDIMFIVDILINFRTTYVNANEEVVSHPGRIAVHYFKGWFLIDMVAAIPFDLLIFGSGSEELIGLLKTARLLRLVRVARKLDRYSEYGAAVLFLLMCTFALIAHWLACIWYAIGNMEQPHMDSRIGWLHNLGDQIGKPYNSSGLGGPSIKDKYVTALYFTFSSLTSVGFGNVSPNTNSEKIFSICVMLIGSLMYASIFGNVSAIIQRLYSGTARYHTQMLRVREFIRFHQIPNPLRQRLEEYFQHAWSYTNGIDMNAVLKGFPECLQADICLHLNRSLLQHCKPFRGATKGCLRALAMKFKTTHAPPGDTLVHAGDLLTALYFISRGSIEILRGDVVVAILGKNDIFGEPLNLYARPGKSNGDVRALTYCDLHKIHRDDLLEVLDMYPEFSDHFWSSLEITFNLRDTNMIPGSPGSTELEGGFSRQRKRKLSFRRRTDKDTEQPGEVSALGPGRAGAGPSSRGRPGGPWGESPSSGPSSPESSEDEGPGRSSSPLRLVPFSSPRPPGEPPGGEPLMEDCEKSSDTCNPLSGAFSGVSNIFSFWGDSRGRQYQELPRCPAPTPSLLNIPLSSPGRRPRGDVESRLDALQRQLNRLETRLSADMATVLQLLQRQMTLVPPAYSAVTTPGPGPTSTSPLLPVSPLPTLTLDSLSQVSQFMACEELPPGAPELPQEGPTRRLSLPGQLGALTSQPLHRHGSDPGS
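U2OS cells were transduced with wild-type KCNH2 virus (2.03 x 10^8 / mL) for 4 h at room temperature, then cultured overnight at 37 C. Thallium flux was read with FluxOr dye. Rate constants were normalized to DMSO controls.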
KB-V1 MDR tox: qHTS assay for MDR1-selective chemotherapeutics: Primary screen using the drug-selected MDR subline cells KB-V1; KB-V1 MDR cells viability, CellTiter-Glo, 72 h; Potency, µM (highest dose often 46.1 µM), most hits filed as cytotoxic; 400,000 compounds, 3.4% hits; AID 1347076, 2019; note: potency is the fitted concentration of half-maximal effect; % is set by controls: 0 for no effect and ±100 for the full control effect; nearly all actives have a fitted effect of over 60% in size
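KB-V1 MDR subline cells in DMEM (phenol-red free, 10% FBS) exposed to compounds in qHTS concentration series for 72 h at 37 degrees C. Viability read by CellTiter-Glo luminescence; concentration-effect curves fitted after normalization and correction.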
KB-3-1 cytotox: qHTS assay for MDR1-selective chemotherapeutics: Primary screen using the parental adenocarcinoma cell KB-3-1; KB-3-1 viability, CellTiter-Glo ATP luminescence, 72 h; Potency, µM (titrated, usually from 46.1 µM), usual class: cytotoxic; 400,000 compounds, 1.4% hits; AID 1347075, 2019; note: potency is the fitted concentration of half-maximal effect; % is set by controls: 0 for no effect and ±100 for the full control effect; nearly all actives have a fitted effect of over 60% in size
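72 h, 37 °C compound treatment of KB-3-1 parental cells; CellTiter-Glo added, 10 min, luminescence read. Data corrected against DMSO-only plates and normalized before curve fitting.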
MCF10A rereplic: A quantitative high throughput screen for small molecules that induce DNA re-replication in MCF 10a normal breast cells; MCF 10A DNA re-replication, Hoechst nuclear intensity, 48 h; 350,000 compounds, 2.9% hits; Potency, µM (doses to about 46.1 µM), for inactives: top-dose activity, positive = re-replication, hits mostly activators; AID 624296, 2012; note: potency is the fitted concentration of half-maximal effect; % of control where 0% means no effect; nearly all actives have a fitted effect of over 50% in size
KCNH2 3.1 inh: qHTS for Inhibitors of KCHN2 3.1: Mutant qHTS | Potassium voltage-gated channel subfamily H member 2, brain isoform KCNH2 3.1 (human) | U2OS KCNH2 3.1, thallium flux FluxOr; active compounds read low | activity change, % (tested at about 1.8 µM) | 340,000 compounds, 0.95% hits | AID 720553, 2013;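 active = maximum activity change below -70%; inconclusive = maximum activity change from -70% to -50%; inactive = maximum activity change above -50%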;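 note: thallium influx rate constant from kinetic fluorescence after stimulation buffer; % is set by controls: 0 for no effect and ±100 for the full control effect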
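Normalized rate constant (relative to positive and negative DMSO controls) derived from a 2 min kinetic fluorescence read after stimulation; U2OS cells expressing the 3.1 isoform via virus at 1.77 x 10^8 /mL.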
* = called active by the depositor; i = inactive; ? = inconclusive; . = no result given; ! = repeats disagree. Unless noted, calls come from the whole dose curve; as a rule, active = well fitted curve in the direction sought with a large enough effect; inconclusive = small, poorly fitted or top-dose-only effect, or another doubt; inactive = no such curve, though single readings can be large; an effect the other way counts as inactive or inconclusive.

SMILES	SW480 rerep	KCNH2 WT inh	KB-V1 MDR tox	KB-3-1 cytotox	MCF10A rereplic	KCNH2 3.1 inh
COc1cccc(C2=CC(c3ccccc3O)NC(C)(C)N2)c1 (centres undefined)	.	.	i	i	.	.
COc1ccccc1-n1ccnc(SCC(=O)NCc2ccccc2Cl)c1=O	1.9%	-6.7	20.6µM*	i	5.3%	-2.6
Clc1cccc(-c2ccc(/C=N/n3cnnc3)o2)c1Cl	-2.8%	-1.2	1.64µM*	6.51µM*	0.7%	5.1
CN1CCN(C2=Cc3ccc(Cl)cc3Sc3ccc(F)cc32)CC1	3.98µM*	-11.8	?	i	?	13.8
COc1ccccc1CNC(=O)C1CCN(S(=O)(=O)c2ccc3c(c2)C(C)(C)C(=O)N3C)CC1	-4.7%	-3.9	i	i	2.9%	-1.8
Cc1ccc(CSc2nc3ccncc3n2Cc2nc(-c3ccc(Cl)cc3)oc2C)cc1	.	.	i	i	.	.
Fc1ccccc1CNCCC(Cc1ccccc1)c1ccc2c(c1)OCO2 (centres undefined)	?	20.7	?	?	29.1%	-11.4
CCNc1nc(Oc2ccc(OCC(=O)OC)nn2)nc(N2CCOCC2)n1	.	.	?	i	.	.
O=C(Nc1ccc2c(c1)OCCO2)C1CC(O)CN1C(=O)Nc1ccccc1 (centres undefined)	?	-8.2	i	i	5.8%	-13.5
COc1cc(OC)c2c(-c3cccc(-c4sccc4C(C)=O)c3)cc(=O)oc2c1	6.51µM*	-6.6	2.59µM*	2.91µM*	0.651µM*	-4.4
C#Cc1ccc(CN2CCN(CCCc3ccccc3)C(CCO)C2)cc1 (centres undefined)	0.6%	-0.4	i	i	16.7%	-71.9*
O=C(Nc1nnc(-c2ccccc2Cl)o1)c1ccc(S(=O)(=O)N2CCCCCC2)cc1	?	32.5	8.2µM*	?	3.98µM*	7.4
CS(=O)(=O)N1N=C(c2ccc(Br)cc2)CC1c1ccc2c(c1)OCO2 (centres undefined)	0.6%	36.6	16.4µM*	i	22.1%	-29.0
Cc1ccc(C(=O)c2cc([N+](=O)[O-])ccc2N2CC(C)OC(C)C2)cc1 (centres undefined)	11.6µM*	-14.6	?	i	22.0%	-4.5
Cc1ccc(NC(=O)C2SC(=Nc3ccccc3)C(C(=O)Nc3ccc(Cl)cc3)=C2N)cc1 (centres undefined)	-8.5%	-5.8	i	i	20.6µM*	19.1
CCCC(O)C(CC)CO (centres undefined)	-0.6%	.	.	.	-3.7%	.
CC(Oc1ccc(Br)cc1)C(=O)N1CCC(C(N)=O)CC1 (centres undefined)	-0.8%	-5.4	i	i	1.3%	-71.0*
COC(=O)c1ccc(COC(=O)c2cccnc2Cl)cc1	-12.4%	18.4	i	i	-4.0%	29.2
O=C(Nc1ccc(OC(F)F)c(Cl)c1)c1cccc(OC(F)F)c1	18.8%	1.8	18.4µM*	?	73.0%	.
O=C(CSc1ccc(-c2ccncc2)nn1)c1ccccc1	-5.0%	-15.4	i	i	1.2%	-14.0
O=C(c1ccco1)N1CCN(Cc2nnc(-c3ccccc3)o2)CC1	-0.6%	7.4	i	i	12.1%	0.5
CCn1c(=S)[nH]c2scc(-c3cccs3)c2c1=O	158.1%	-18.4	i	?	?	24.1
CCCCn1cnc2c(SCc3cccc(F)c3)nc(N)nc21	3.9%	13.1	i	?	-32.7%	-1.2
COc1ccc(-n2c(Cc3cccn3C)nnc2SCC(=O)NCCc2ccccc2)cc1	3.4%	19.4	9.2µM*	i	8.5%	25.1
C=C(C)Cc1c(C)c(C#N)c2nc3ccccc3n2c1N1CCCCC1	-6.1%	1.0	3.66µM*	i	?	11.8
SMILES	SW480 rerep	KCNH2 WT inh	KB-V1 MDR tox	KB-3-1 cytotox	MCF10A rereplic	KCNH2 3.1 inh
COc1ccc(Nc2nc(N3CCCCC3)c3ccccc3n2)cc1	6.9%	6.7	20.6µM*	?	19.1%	-12.9
CCCCOc1ccc(CNC(=O)c2ccc(-c3nc(CN4CCc5ccccc54)c(C)o3)cc2)cc1	.	.	?	18.4µM*	.	.
COC(=O)c1ccc(-c2ccco2)n1Cc1nc(-c2ccc(OC)c(OC)c2)oc1C	14.7%	-5.7	i	?	18.4µM*	-6.2
CC(C(=O)c1ccccc1)[n+]1ccc(Cl)c2ccc(Cl)cc21 (centres undefined)	.	.	i	i	.	.
NC(N)=N/N=C/c1ccc(Cl)c(Cl)c1	?	0.6	20.6µM*	16.4µM*	?	-3.7
CCN1C(=O)C2(Nc3ccccc3-c3nc4ccccc4n32)c2cc(OC)ccc21 (centres undefined)	1.5%	2.3	13µM*	?	1.2%	8.0
CC1CCCN(C(=O)c2cccc(S(=O)(=O)Nc3cc(C(F)(F)F)ccc3Cl)c2)C1 (centres undefined)	-100.7%	-0.1	18.4µM*	i	?	-13.9
COc1ccc(-c2cn[nH]c2-c2ccc(OCc3ccc([N+](=O)[O-])cc3)cc2O)cc1OC	3.8%	0.2	4.11µM*	?	-1.4%	6.6
CC(OC(=O)c1ccc(OCC2CCCO2)cc1)C(=O)N(C)Cc1ccccc1 (centres undefined)	?	-6.4	?	i	16.3%	-16.4
COc1ccc(NC(=O)c2ccc3c(c2)c(C)c(C)n3Cc2ccc(F)cc2)cc1	.	.	8.2µM*	11.6µM*	.	.
O=C(NC(=S)Nc1nc(-c2ccccc2)cs1)c1cccs1	-1.7%	-14.8	i	i	?	?
Cc1ccc2nc(-c3ccc(SCC(=O)Nc4nc(C)cs4)nc3)[nH]c2c1	7.8%	-2.6	i	?	?	-2.6
Cn1c2c(c3ccccc31)CCN(CCCCN1CCN(c3ccccc3)CC1)C2=O	?	-78.0*	5.8µM*	i	?	-109.4*
COc1ccc(NC(=O)CSc2nnc(Cc3cccn3C)n2CCc2ccccc2)c(OC)c1	1.5%	-3.5	3.26µM*	i	?	3.6
Cc1cc(Br)cc(Br)c1OCC(=O)NNC(=O)CCC(=O)NCc1ccccc1	-5.1%	6.3	i	i	1.2%	17.7
C/C(=N\NC(=O)C1(C)CC1(Br)Br)c1ccc([N+](=O)[O-])cc1 (centres undefined)	-11.3%	3.4	i	i	1.5%	0.6
O=[N+]([O-])c1ccc(NC(=S)NCCc2ccc(F)cc2)cc1	?	-1.8	i	?	10.3µM*	-7.3
O=C(O)C1C2C=CC(C2)C1C(=O)NCCCN1CCCC1=O (centres undefined)	-10.6%	-128.0*	?	i	-7.3%	11.9
COc1ccc(CCn2c(NN)nc3c2c(=O)[nH]c(=O)n3C)cc1	14.6µM*	-10.0	?	13µM*	?	-16.9
O=C1CN2Cc3c(ccc(Cl)c3Cl)N=C2N1	?	-14.7	0.164µM*	i	7.3%	0.2
Cc1ccc2[nH]c(=O)c(CN(c3cccc(C)c3C)S(=O)(=O)c3ccccc3)cc2c1	21.5%	-5.5	?	6.51µM*	?	-1.9

Source: PubChem BioAssay
